Assay outcomes deposited in PubChem BioAssay by National Center for Advancing Translational Sciences (NCATS).
Sampled rows, rich in hits. Any-hit rate of the full collection: about 4.6%.
TRHR enhancer – allosterically enhances the human TRH receptor. enhancement, % at 2 µM. P34981. actives 0.66% (n = 360,000). AID 493056. TRHR cells, fluo-8 calcium fluorescence, EC20 TRH enhancement; in the data active = enhancement above about 30%; note: 0% is about no effect
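Enhancer read-out: after compound pinning and an initial kinetic agonist-mode read, an EC20 of TRH (10 nM final) was injected and fluo-8 calcium signal (Ex 480/Em 530) followed at 1 s/cycle for 100 cycles in TRHR-expressing cells.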
D1 antagonist – antagonists of human D1 dopamine receptor; HEK293 TREx D1 cells, calcium flux, dopamine EC80; active compounds read low; P21728; activity change, negative = inhibition, % at 10 µM; actives 3.2% (n = 360,000); AID 504652; in the data active = activity change below about -30%; note: % is set by controls: 0 for no effect and ±100 for the full control effect
Target sequence (P21728 whole entry, looked up): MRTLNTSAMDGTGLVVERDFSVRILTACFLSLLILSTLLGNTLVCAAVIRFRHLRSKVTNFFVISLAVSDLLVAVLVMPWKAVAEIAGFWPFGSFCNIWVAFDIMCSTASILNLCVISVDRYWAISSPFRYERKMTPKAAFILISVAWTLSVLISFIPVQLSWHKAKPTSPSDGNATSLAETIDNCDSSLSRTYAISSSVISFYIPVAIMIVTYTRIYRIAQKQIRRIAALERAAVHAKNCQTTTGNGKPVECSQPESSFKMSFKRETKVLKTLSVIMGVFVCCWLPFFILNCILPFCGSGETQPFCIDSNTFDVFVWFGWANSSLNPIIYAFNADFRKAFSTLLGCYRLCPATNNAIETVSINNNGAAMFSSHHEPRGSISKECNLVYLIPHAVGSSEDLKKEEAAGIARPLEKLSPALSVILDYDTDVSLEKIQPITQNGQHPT
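Antagonism measured as reduced calcium response to an EC80 dopamine addition following 180 s compound pre-read; cells were inducible HEK293 Trex D1 plated overnight at 30 C, read kinetically at 1 cycle/sec.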
TRHR ag – activates the human TRH receptor | P34981 | TRHR cells, calcium flux fluo-8, FDSS agonist mode | activation, % at 2 µM | actives 0.18% (n = 360,000) | AID 493084; note: 0% is about no effect
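In this calcium-flux screen, cells bearing human TRHR are dye-loaded with fluo-8, baselined for 10 cycles, then exposed to library compounds; positive kinetic calcium responses during the agonist phase mark hits, with TRH as control.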
D1 PAM – human D1 dopamine receptor positive modulation | HEK293 TREx D1 cells, calcium flux, dopamine EC20 potentiation | actives 0.036% (n = 360,000) | potentiation, % at 10 µM; in the data active = potentiation above about 30%; note: 0% is about no effect
D1 agonist – agonists of human D1 dopamine receptor | HEK293 T-REx D1 cells, calcium flux, agonist mode | P21728 | actives 1% (n = 360,000) | activation, % at 2 µM; note: 0% is about no effect
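Tetracycline-induced HEK293 TREx D1 cells, force-coupled to calcium signalling, were dye-loaded with a no-wash calcium kit. Compound was pin-added after a 10 s baseline. Fluorescence was read kinetically at 1 cycle/s for 180 s, with calcium rises flagged as agonism.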
* = called active by the depositor; . = no result given. Cut-off read from the data, not from the text of the source, unless noted: active = activation above about 30%; inactive = the rest.

SMILES | TRHR enhancer | D1 antagonist | TRHR ag | D1 PAM | D1 agonist
O=C(NCCc1ccc(Cl)cc1)c1ccc(CS(=O)(=O)Cc2ccc(Cl)cc2)o1 | -6 | -6 | 0 | -2 | -1
Cc1ccc(-c2nc3c4ccccc4n(CC(=O)N4CCN(c5ccccc5F)CC4)c(=O)n3n2)cc1 | -3 | . | 0 | 0 | -2
S=c1[nH]nc(-c2cccnc2)n1-c1ccc2c(c1)OCCO2 | 2 | -46* | 1 | -2 | 3
COc1cccc(NC(=O)Nc2cc(C(=O)O)ccc2C)c1 | -5 | -43* | -3 | -6 | 3
c1ccc(-n2cnc3cc(NCc4ccncc4)ccc32)cc1 | 1 | -39* | 0 | -4 | 10
Cc1ccccc1CCNC(=O)c1ccc2c(c1)nc1n2CCCCC1 | -3 | 10 | -1 | 0 | -1
CCc1ccc(S(=O)(=O)c2nnn3c2nc(NC(C)C)c2sccc23)cc1 | -10 | -33* | 0 | -7 | 3
COc1ccc(C(=O)NC(CO)c2nnc(SCc3ccc(Cl)c(Cl)c3)n2C)cc1 (configuration not stated) | -4 | -34* | 0 | 0 | 0
Cc1cc(=O)c2cc(C(=O)Nc3ccc(C)c(C)c3)ccc2[nH]1 | 4 | -11 | 0 | 0 | 1
O=Cc1ccccc1-n1cccn1 | 1 | -33* | 1 | -1 | 2
Oc1c(Br)cc(Br)cc1CNc1ccc(F)cc1 | -8 | -39* | 0 | -5 | 3
CCOc1ccc(OCC)c(NC(=O)CCC(=O)N2CCOc3ccccc32)c1 | -3 | 12 | -1 | -2 | 2
COCCN=C1N[C@@H](c2cccc(C(F)(F)F)c2)C(C(=O)OC)=C(C)N1Cc1ccccc1 | -4 | 0 | 5 | -5 | 32*
Cc1ccc(N2C(=O)C3C4C=CC(CNC(=S)Nc5ccc(Cl)cc5)(O4)C3C2=O)cc1 (configuration not stated) | -4 | -31* | 0 | -10 | 13
Cc1ccc(C)c(NC(=O)COC(=O)c2cccc(S(=O)(=O)N3CCCCC3)c2)c1 | -10 | -11 | 0 | 15 | 2
Cn1c(SCc2ccc(F)cc2)nc2ccc(C(=O)NCc3ccc(F)cc3)cc21 | 6 | -32* | 2 | -3 | 13
O=C(COC(=O)c1ccc(O)cc1O)Nc1cccc2ccccc12 | 35* | 8 | 0 | 3 | 6
CC1CCN(C(=O)Cn2c(=O)n(CCCC(=O)NCc3ccco3)c(=O)c3sccc32)CC1 | -8 | 2 | -1 | -2 | 2
CN(Cc1ccco1)c1ncnc2ccc(-c3ccoc3)cc12 | 6 | 5 | -1 | 3 | -2
COc1ccc(-n2c(O)c(/C=N/Nc3nc(C)cc(C)n3)c3ccccc3c2=O)cc1OC | -2 | 16 | 0 | 3 | -2
Cc1ccc(NC(=O)CN2CCOCC2)cc1C | 3 | -40* | 0 | -2 | 8
Cc1ccc(N(C)C(CNS(=O)(=O)c2ccccc2)c2ccccc2)cc1 (configuration not stated) | 2 | -48* | 0 | -1 | 3
Cc1cc(C)c2c(C)nn(-c3ccccc3)c2n1 | -10 | 1 | -1 | 4 | 37*
COc1ccccc1CNc1nc2ccccc2c2nc(-c3cccnc3)nn12 | 5 | 7 | 0 | -1 | 0
CN(C)CCN(Cc1ccco1)C(=O)c1oc2ccccc2c1NC(=O)c1ccccc1 | -4 | -42* | 1 | -5 | 9
SMILES | TRHR enhancer | D1 antagonist | TRHR ag | D1 PAM | D1 agonist
COc1cccc(Cn2c(CNS(=O)(=O)c3ccc(C(C)(C)C)cc3)nc3cccnc32)c1 | 0 | 1 | 0 | 1 | 3
CCCN(CCC)C(=O)c1nn(C)c2c1CSc1ccc(C)cc1-2 | -1 | -16 | 0 | 1 | 3
CCOc1ccccc1NC(=O)c1ccc2c(c1)CCN2S(C)(=O)=O | 0 | -1 | -2 | 6 | 0
Cc1c(Cl)cccc1NC(=O)C(C)N(c1ccccc1)S(C)(=O)=O (configuration not stated) | -7 | 14 | 0 | -2 | 1
CCN1C(=O)/C(=C2\C=Cc3ccccc3N2CC)SC1=S | -8 | -33* | 0 | -5 | -2
Cc1coc2c(C)c3oc(=O)c(CCC(=O)N4CCCCC4)c(C)c3cc12 | -1 | -12 | -2 | 5 | -1
CC/C(=N\NC(=O)c1ccncc1)C12CC3CC(CC(C3)C1)C2 | -8 | -4 | 0 | 4 | 1
CCc1nnc(NC(=O)C(C)N2C(=O)C3C4C=CC(C4)C3C2=O)s1 (configuration not stated) | 7 | -43* | 0 | 0 | 1
CCCC(=O)OCCNc1cc(Sc2nccn2C)c2nonc2c1[N+](=O)[O-] | -11 | -32* | 0 | -9 | 3
CN(CCOc1ccc(Br)cc1)C(=O)CNC(=O)c1ccc2ccccc2c1 | 7 | -3 | 1 | -8 | 6
COc1ccccc1NC(=O)CN1CCN(C(=O)C2CCCO2)CC1 (configuration not stated) | 32* | -23 | 0 | 1 | 3
Cc1ccc(S(=O)(=O)NC(N)=NCCC[C@@H](N)C(=O)Nc2cc(C(F)(F)F)ccc2Cl)cc1 | 17 | -15 | -1 | 1 | 1
O=C(c1cc(-c2ccccc2O)on1)N1CCc2ccccc2C1 | -1 | -32* | 0 | -6 | 3
Cc1ccc(NC(=O)Cn2nc(C)c3nn(-c4ccc(Cl)cc4)c(C)c3c2=O)cc1C | -3 | 15 | 0 | -2 | -1
Clc1ccc(CNc2ncccn2)cc1 | -3 | 7 | -1 | -2 | 2
COc1ccc(OC)c(C(O)c2coc3ccc(O)c(CN4CCOCC4)c23)c1 (configuration not stated) | 5 | -30* | -1 | -4 | 6
Cc1c(-c2nsc(NC(=O)c3cccs3)n2)nnn1-c1ccc(Br)cc1 | 4 | -11 | 0 | -1 | 12
Oc1ccccc1-c1nnc(-c2ccc(C(F)(F)F)cc2)o1 | 4 | -13 | 0 | -3 | 5
C=CCN1C(=O)C2(NNc3ccccc3O2)c2ccccc21 (configuration not stated) | 8 | -22 | 8 | -1 | 45*
CCc1nc(SCC#N)c(C#N)cc1C | -1 | -34* | 0 | -5 | 0
COc1cc(NC(=O)CSc2cc(=O)n(C)c3ccccc23)cc(OC)c1OC | 10 | -3 | 0 | 7 | -2
Cc1ccc(-n2nc3c(=S)[nH]nc(C)c3c2C)cc1 | 2 | -1 | 1 | 1 | 2
CC(=O)N1N=C(c2cccc(NS(=O)(=O)c3ccc(C)cc3)c2)CC1c1ccco1 (configuration not stated) | 3 | -14 | 0 | -4 | 12
